The record followed here is PubChem BioAssay (Tox21).

Records with an inconclusive call do not appear. Where a call stands in place of a potency, no number is given. Active and inactive are the calls of the source. Calls come from the whole dose curve; as a rule, active = well fitted curve in the direction sought with a large enough effect in the repeat runs; inconclusive = weak or mixed curves; inactive = no such curve, though single readings can be large; an effect the other way counts as inactive or inconclusive.

The first experiment is described as follows: A CellTox Green Cytotoxicity Assay to monitor cytotoxicity in HEK293 cells - 24 hour (AID 1224875). Note: nearly all actives have a fitted effect of over 45% in size. The following applies: CellTox Green fluorescence; series mostly up to 76.8 µM. The gist of the method: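 HEK293 cells, 600/well, were preincubated 5 hours and then exposed to compounds at 37 C for up to 40 hours. A cell-impermeant cyanine dye staining dead-cell DNA was read by fluorescence at 0, 8, 16, 24, 32 and 40 h time points.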
With `COc1cc2nc(N3CCN(C(=O)C4CCCO4)CC3)nc(N)c2cc1OC` (configuration not stated), the Potency entry is “inactive”.
In the case of `CN(C)CCCN(C)C`, the activity change was -1.21% [at 6.97 µM, hits give high values] (inactive).
Consider `BrCCOc1ccccc1`, for which the Potency entry was “inactive”.
Turning to `CN(C)CCc1c[nH]c2ccc(CS(=O)(=O)N3CCCC3)cc12`, the Potency entry was “inactive”.
Regarding `CC(=O)SC[C@@H](C)C(=O)N1CCC[C@H]1C(=O)N[C@@H](Cc1ccccc1)C(=O)O`, the Potency entry was “inactive”.
The same measure, in the same setting: for `C/C(=N\O)c1ccc(OCC(=O)N2CCCCC2)cc1` the value was “inactive”; for `C=CC(C)(CCC=C(C)C)OC(=O)C(C)C` (configuration not stated), “inactive”; for `CC(=O)Oc1ccc(C(C)=O)cc1`, “inactive”.
The same measure, in the same setting: in the case of `CC(C)(C)OC(=O)c1ccccc1C(=O)O` it was “inactive”; in that of `CNC(C)=O`, “inactive”; in that of `NNC(=O)OCc1ccccc1`, “inactive”.
On to `CC(C)(C)C(=O)CC(=O)C(C)(C)C`, for which the Potency entry was “inactive”.
`CN(C)c1ccncc1`: the Potency entry was “inactive”.
`CO/N=C(\C(=O)O)c1csc(NC(=O)CCl)n1`: the Potency entry is “inactive”.
Regarding `CC(CN1CC(=O)NC(=O)C1)N1CC(=O)NC(=O)C1` (configuration not stated), the Potency result is “inactive”.
On the same count and under the same terms, for `CCOC(=O)c1ccc(N(C)C)cc1` the value was “inactive”; for `O=C(CCBr)N1CCN(C(=O)CCBr)CC1`, “inactive”; for `Cc1ccc(Br)cc1`, “inactive”.
With `Cc1ccc(O)c(C(=O)c2ccccc2)c1`, the Potency result is “inactive”.
Take `CC(=O)O[C@@H]1CC2C3CCc4cc(OC(=O)c5ccccc5)ccc4C3CCC2(C)[C@H]1OC(C)=O` (some centres not stated): the Potency result was “inactive”.
`C[Si](C)(C)O[Si](O)(O)O`: the Potency result is “inactive”.
In the case of `Cc1cc(O)c(Cl)cc1C`, the Potency result is “inactive”.
Consider `C[C@@H]1NC(=O)[C@@H](N)CNC(=O)[C@H](C2CCNC(N)=N2)NC(=O)/C(=C/NC(N)=O)NC(=O)[C@H](CNC(=O)C[C@@H](N)CCCN)NC1=O` (some centres not stated), for which the activity change was 19.3% [at 0.29 µM, hits give high values] (inactive).
Regarding `C=C(C)C(=O)OCCOC1CC2CC1C1C=CCC21` (configuration not stated), the Potency entry is “inactive”.
For the compound `COc1cc(C(=O)NC2CCCNC2)cc(OC)c1OC` (configuration not stated), the Potency entry was “inactive”.
As to `C=CC(=O)OCC[N+](C)(C)C`, the Potency entry was “inactive”.
On to `CC1(C)CC(N)CC(C)(C)N1`, for which the Potency result is “inactive”.
As to `CC1=C(O)C(=O)CO1`, the Potency result is “inactive”.
As to `C[n+]1ccccc1/C=N/O`, the Potency entry was “inactive”.

A short description of another experiment: A CellTox Green Cytotoxicity Assay to monitor cytotoxicity in HepG2 cells - 16 hour (AID 1224876). Note: nearly all actives have a fitted effect of over 45% in size. Note: potency is the fitted concentration of half-maximal effect. The following applies: CellTox Green fluorescence; series mostly up to 76.8 µM. The gist of the method:
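HepG2 cells, 600/well, preincubated 5 h with CellTox Green dye, then exposed to Tox21 compounds in DMSO at 37 C for up to 40 h. Dead-cell DNA fluorescence read at the indicated time point.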
Turning to `O=C(O)P(=O)(O)O`, the Potency result was “inactive”.
As to `CC(C)C(C)C`, the Potency entry is “inactive”.
Same read-out and setting: in the case of `COc1cc2nc(N3CCN(C(=O)C4CCCO4)CC3)nc(N)c2cc1OC` (configuration not stated) it was “inactive”; in that of `CCCc1ncc(C(=O)O)s1`, “inactive”.
Consider `CN(C)CCCN(C)C`, for which the cytotoxicity increase is -15.4% [at 6.97 µM] (inactive).
Turning to `BrCCOc1ccccc1`, the Potency result is “inactive”.
Take `CN(C)CCc1c[nH]c2ccc(CS(=O)(=O)N3CCCC3)cc12`: the Potency entry is “inactive”.
Regarding `CC(=O)SC[C@@H](C)C(=O)N1CCC[C@H]1C(=O)N[C@@H](Cc1ccccc1)C(=O)O`, the Potency result was “inactive”.
For the compound `C/C(=N\O)c1ccc(OCC(=O)N2CCCCC2)cc1`, the Potency result was “inactive”.
Take `C=CC(C)(CCC=C(C)C)OC(=O)C(C)C` (configuration not stated): the Potency entry was “inactive”.
`Cc1cccc(N)n1`: the Potency entry was “inactive”.
Consider `CC(=O)Oc1ccc(C(C)=O)cc1`, for which the Potency result is “inactive”.
Consider `CC(C)(C)OC(=O)c1ccccc1C(=O)O`, for which the Potency entry was “inactive”.
In the case of `C/C=C(\C)C=O`, the Potency result was “inactive”.
For the compound `CNC(C)=O`, the Potency result is “inactive”.
In the case of `NNC(=O)OCc1ccccc1`, the Potency result was “inactive”.
As to `CC(C)(C)C(=O)CC(=O)C(C)(C)C`, the Potency entry is “inactive”.
Turning to `COCCCOc1cc(C[C@@H](C[C@H](N)[C@@H](O)C[C@H](C(=O)NCC(C)(C)C(N)=O)C(C)C)C(C)C)ccc1OC`, the Potency entry was “inactive”.
Take `CN(C)c1ccncc1`: the Potency result was “inactive”.
Consider `COC(=O)c1ccc(NC(C)=O)cc1OC`, for which the Potency result is “inactive”.
Turning to `CO/N=C(\C(=O)O)c1csc(NC(=O)CCl)n1`, the Potency entry is “inactive”.
On to `CC(CN1CC(=O)NC(=O)C1)N1CC(=O)NC(=O)C1` (configuration not stated), for which the Potency result was “inactive”.
The same measure, in the same setting: for `CCOCCOCCOC(C)=O` the value was “inactive”.
In the case of `CCOC(=O)c1ccc(N(C)C)cc1`, the Potency result was “inactive”.
Same read-out and setting: for `O=C(CCBr)N1CCN(C(=O)CCBr)CC1` the value was “inactive”.
On the same count and under the same terms, for `Cc1ccc(Br)cc1` the value was “inactive”; for `CC(=O)O[C@@H]1CC2C3CCc4cc(OC(=O)c5ccccc5)ccc4C3CCC2(C)[C@H]1OC(C)=O` (some centres not stated), “inactive”; for `C[Si](C)(C)O[Si](O)(O)O`, “inactive”.
For `Cc1cc(O)c(Cl)cc1C`, the Potency is 49 µM (active).
Consider `C[C@@H]1NC(=O)[C@@H](N)CNC(=O)[C@H](C2CCNC(N)=N2)NC(=O)/C(=C/NC(N)=O)NC(=O)[C@H](CNC(=O)C[C@@H](N)CCCN)NC1=O` (some centres not stated), for which the cytotoxicity increase was -2.83% [at 0.29 µM] (inactive).
As for `C=C(C)C(=O)OCCOC1CC2CC1C1C=CCC21` (configuration not stated), the Potency result is “inactive”.
As to `COc1cc(C(=O)NC2CCCNC2)cc(OC)c1OC` (configuration not stated), the Potency result is “inactive”.
Same read-out and setting: for `C=CC(=O)OCC[N+](C)(C)C` the value was “inactive”; for `CC1(C)CC(N)CC(C)(C)N1`, “inactive”; for `C[n+]1ccccc1/C=N/O`, “inactive”.

The next experiment in a line: qHTS RealTime-Glo MT Cell Viability Assay in HepG2 cells - 32 hour (AID 1224877). Note: nearly all actives have a fitted effect of over 55% in size. The following applies: RealTime-Glo luminescence; series mostly up to 76.8 µM. The gist of the method: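 Compound treatment began 5 h after plating HepG2 cells (600/well) with NanoLuc luciferase and prosubstrate. Plates stayed at 37 C for 40 h; luminescence was captured at six time points, 0 h through 40 h.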
Regarding `O=C(O)P(=O)(O)O`, the call was inactive.
For `COc1cc2nc(N3CCN(C(=O)C4CCCO4)CC3)nc(N)c2cc1OC` (configuration not stated), the outcome was inactive.
Take `CN(C)CCCN(C)C`: the activity change, negative = cytotoxic was 0.21% [at 6.97 µM] (inactive).
On to `BrCCOc1ccccc1`, for which the call was inactive.
With `CN(C)CCc1c[nH]c2ccc(CS(=O)(=O)N3CCCC3)cc12`, the result was inactive.
Consider `CC(=O)SC[C@@H](C)C(=O)N1CCC[C@H]1C(=O)N[C@@H](Cc1ccccc1)C(=O)O`, for which the compound was classed as inactive.
Consider `C/C(=N\O)c1ccc(OCC(=O)N2CCCCC2)cc1`, for which the outcome was inactive.
Still for that read-out and setting: in the case of `Cc1cccc(N)n1` it was “inactive”.
With `CC(C)(C)OC(=O)c1ccccc1C(=O)O`, the call was inactive.
Consider `C/C=C(\C)C=O`, for which the result was inactive.
With `CNC(C)=O`, the compound was classed as inactive.
The same measure, in the same setting: in the case of `NNC(=O)OCc1ccccc1` it was “inactive”.
Still for that read-out and setting: in the case of `CC(C)(C)C(=O)CC(=O)C(C)(C)C` it was “inactive”; in that of `COCCCOc1cc(C[C@@H](C[C@H](N)[C@@H](O)C[C@H](C(=O)NCC(C)(C)C(N)=O)C(C)C)C(C)C)ccc1OC`, “inactive”; in that of `CN(C)c1ccncc1`, “inactive”.
On to `COC(=O)c1ccc(NC(C)=O)cc1OC`, for which the compound was called inactive.
Still for that read-out and setting: in the case of `CC(CN1CC(=O)NC(=O)C1)N1CC(=O)NC(=O)C1` (configuration not stated) it was “inactive”; in that of `CCOCCOCCOC(C)=O`, “inactive”; in that of `CCOC(=O)c1ccc(N(C)C)cc1`, “inactive”.
On the same count and under the same terms, in the case of `O=C(CCBr)N1CCN(C(=O)CCBr)CC1` it was “inactive”; in that of `Cc1ccc(Br)cc1`, “inactive”; in that of `Cc1ccc(O)c(C(=O)c2ccccc2)c1`, “inactive”.
With `CC(=O)O[C@@H]1CC2C3CCc4cc(OC(=O)c5ccccc5)ccc4C3CCC2(C)[C@H]1OC(C)=O` (some centres not stated), the compound was classed as inactive.
As to `C[Si](C)(C)O[Si](O)(O)O`, the compound was classed as inactive.
As for `C=C(C)C(=O)OCCOC1CC2CC1C1C=CCC21` (configuration not stated), the compound was called inactive.
Regarding `C=CC(=O)OCC[N+](C)(C)C`, the call was inactive.
As for `CC1(C)CC(N)CC(C)(C)N1`, the result was inactive.
In the case of `CC1=C(O)C(=O)CO1`, the call was inactive.
